Molecules are shown by their SMILES.

The target of this assay is T1, Testis-specific serine/threonine-protein kinase 2 (Homo sapiens) (UniProt Q96PF2).
T1 sequence (whole entry): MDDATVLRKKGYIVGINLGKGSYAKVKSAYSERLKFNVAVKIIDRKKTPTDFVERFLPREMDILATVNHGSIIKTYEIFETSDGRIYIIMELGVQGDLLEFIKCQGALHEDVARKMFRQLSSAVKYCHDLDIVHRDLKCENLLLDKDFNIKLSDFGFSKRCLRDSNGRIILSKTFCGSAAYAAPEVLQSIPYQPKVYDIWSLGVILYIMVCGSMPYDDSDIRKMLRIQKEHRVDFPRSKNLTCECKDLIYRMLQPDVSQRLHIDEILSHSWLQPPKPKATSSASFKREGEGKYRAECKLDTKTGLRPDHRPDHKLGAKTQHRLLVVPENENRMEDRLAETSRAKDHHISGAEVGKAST
The conditions noted are these: at 1 µM.
In the case of `O=C(Nc1cccc(Nc2nccc(Nc3cccc(C(F)(F)F)c3)n2)c1)C1CC1`, the residual activity came to 86%.

`c1ccc(-c2cnc(Nc3ccc(OCCN4CCCC4)cc3)s2)cc1`: the residual activity came out at 100%.

As to `Nc1ccc2ncnc(NCCc3ccc(Oc4ccccc4)cc3)c2c1`, the residual activity worked out at 106%.

Turning to `O=C(O)/C=C/c1cc(Br)c(Br)c(Br)c1Br`, the residual activity came out at 96%.

Turning to `O=C1Nc2ccc(Cl)cc2/C1=C/c1cc(Cl)c(O)c(Cl)c1`, the residual activity was 76%.

For `Cc1ccc(NC2=CC(=O)c3sc(C)nc3C2=O)cc1`, the residual activity is 93%.

`O=C(c1cc2cc(O)ccc2[nH]1)c1cc2cc(O)ccc2[nH]1`: the residual activity was found to be 77%.

Regarding `CCN(CC)CCNC(=O)c1c(C)[nH]c(/C=C2\C(=O)Nc3ccc(Cl)cc32)c1C`, the residual activity was 62%.

Take `Fc1ccc(-c2nc3n(c2-c2ccncc2)CCS3)cc1`: the residual activity stood at 85%.

With `CCC(=O)Nc1ccc2ncnc(Nc3cccc(Br)c3)c2c1`, the residual activity is 95%.

As to `Cn1c2ccccc2c2c3c(c4c5ccccc5n(CCC#N)c4c21)CNC3=O`, the residual activity worked out at 64%.

Turning to `O=Nc1c(-c2c(O)[nH]c3ccccc23)[nH]c2ccccc12`, the residual activity is 95%.

Turning to `Cn1nc2c3c(cccc31)C(=O)c1ccccc1-2`, the residual activity stood at 79%.

For the molecule `CCN1/C(=C/C(C)=O)Sc2ccc(OC)cc21`, the residual activity came to 77%.

In the case of `Oc1c2ccccc2c2c3c(cccc13)N=N2`, the residual activity was 92%.

Take `O=C1NC(=O)c2c1c1c3ccccc3[nH]c1n1cncc21`: the residual activity was determined as 83%.

With `O=C(O)c1ccc2c3c1cccc3c(=O)n1c3ccccc3nc21`, the residual activity came out at 118%.

In the case of `Cc1cccc(-c2[nH]c(C(C)(C)C)nc2-c2ccc3c(c2)OCO3)n1`, the residual activity came out at 93%.

Take `c1ccc2c(-c3ccncc3)c[nH]c2c1`: the residual activity came out at 100%.

With `CN(C)CCCn1cc(C2=C(c3c[nH]c4ccccc34)C(=O)NC2=O)c2ccccc21`, the residual activity was 103%.

In the case of `COc1cc2ncnc(Nc3ccc(Oc4ccccc4)cc3)c2cc1OC`, the residual activity was 97%.

For the molecule `CCCCc1c(-c2ccc(O)cc2)[nH]c2nccnc12`, the residual activity is 94%.

With `NC(=O)c1ccc2[nH]c(-c3ccc(Oc4ccc(Cl)cc4)cc3)nc2c1`, the residual activity worked out at 98%.

Turning to `O=c1cc(-c2cccc3c2Sc2ccccc2S3)oc(N2CCOCC2)c1`, the residual activity is 112%.

With `CC#CC(=O)Nc1cc2c(Nc3ccc(F)c(Cl)c3)ncnc2cn1`, the residual activity came to 87%.

Turning to `Oc1n[nH]c2nnc(-c3c(-c4ccccc4)nn4ccccc34)cc12`, the residual activity was 95%.

As to `CCN(CC)C(=O)c1ccc(Nc2nc(OCC3CCCCC3)c3nc[nH]c3n2)cc1`, the residual activity amounted to 62%.

As for `CC(C)[C@H](CO)Nc1nc(Nc2cc(N)cc(Cl)c2)c2ncn(C(C)C)c2n1`, the residual activity is 91%.

For `COc1cc2ncnc(Nc3ccc(NC(=O)c4ccccc4)cc3)c2cc1OC`, the residual activity turned out to be 106%.

In the case of `O=C1NC(=O)c2c1c1c3ccccc3[nH]c1c1[nH]c3cc(Br)ccc3c21`, the residual activity was found to be 102%.

For the molecule `COc1cc2ncnc(N3CCN(C(=O)Nc4ccc(Oc5ccccc5)cc4)CC3)c2cc1OC`, the residual activity was 96%.

Consider `Cn1cnc2cc3c(Nc4cccc(Br)c4)ncnc3cc21`, for which the residual activity came to 100%.

For the molecule `N#Cc1cnc2cnc(NCc3cccnc3)cc2c1Nc1ccc(F)c(Cl)c1`, the residual activity came to 14%.

In the case of `Nc1nc(Nc2ccc(S(N)(=O)=O)cc2)nn1C(=O)c1c(F)cccc1F`, the residual activity turned out to be 103%.

Consider `Cn1cc(/C=C2\C(=O)Nc3ccc(S(N)(=O)=O)cc32)c2ccccc21`, for which the residual activity was 72%.

With `CC(C)(C)n1nc(Cc2cccc3ccccc23)c2c(N)ncnc21`, the residual activity worked out at 104%.

For `CNc1cc2c(Nc3cccc(Br)c3)ncnc2cn1`, the residual activity stood at 104%.

With `O=[N+]([O-])c1ccc(-c2nc(-c3ccc(F)cc3)c(-c3ccncc3)[nH]2)cc1`, the residual activity amounted to 100%.

Consider `CO[C@H]1[C@@H](OC)C[C@H](C)[C@@H](OC)C2=CC(=O)C=C(NC(=O)/C(C)=C/C=C/[C@H](OC)[C@@H](OC(N)=O)/C(C)=C/[C@@H]1C)C2=O`, for which the residual activity was 97%.

`O=C1NC(=O)C(c2cn(CCCO)c3ncccc23)=C1c1cnccn1`: the residual activity was 59%.
